The text below walks through data of PubChem BioAssay AID651640 (Broad Institute, 2012).

Out of some 350,000 compounds screened, about 6,000 (1.7%) were called active. Inconclusive results (about 5%) are left out. Shown is part of a subset that was picked to be rich in actives. Values without a mark were called inactive. Rule as the data show it: active = CPE inhibition above about 20% (passing the limit was not always enough); inconclusive = no clear call, values can overlap the other calls; tested in BHK-21 cells.

The nature of this test: protection of cells from dengue 2 killing – plate reader, single concentration, primary screen (AID 651640).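 Also: 0% = median of neutral control wells and 100% = median of positive control wells.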 Particulars: DENV2-infected cells, cytopathic effect rescue, at 9.99 µM, stronger effect = higher value. Background: Cytopathic effects are the visible damage that an infection or toxin causes in cultured cells.
Consider `COc1ccc2c(c1)[C@H]1[C@H](CO2)[C@H](c2ccccc2)[C@]2(C)C(=O)Nc3cc(F)c(F)cc3C(=O)N12`, for which the CPE inhibition is -1.62%.

As for `COC(=O)C1=C(C)N(Cc2ccc(C(F)(F)F)cc2)C(=NCc2ccccc2)NC1c1ccccc1C(F)(F)F` (centres undefined), the CPE inhibition is 16%.

Take `O=S(=O)(NC[C@H]1[C@@H](c2ccccc2)[C@@H](CO)N1CC1CC1)c1ccccc1`: the CPE inhibition was 8.65%.

Turning to `O=C(Nc1ncccc1O)c1ccc(S(=O)(=O)N2CCCCCC2)cc1`, the CPE inhibition is 71.9% (active).

As to `C[C@H](CO)N1C[C@H](C)[C@H](CN(C)Cc2ccc(C(F)(F)F)cc2)Oc2ccc(NC(=O)CCCCCC(=O)Nc3ccccc3N)cc2CC1=O`, the CPE inhibition is 30.6% (active).

Take `O=C(NC[C@@H]1N[C@@H](CO)[C@H]1c1ccc(-c2cccnc2)cc1)c1cccc(F)c1`: the CPE inhibition is 41.5% (active).

As to `C[C@@H]1CN([C@H](C)CO)S(=O)(=O)c2ccc(-c3ccc(C(=O)N(C)C)cc3)cc2O[C@@H]1CN(C)C(=O)Nc1ccccc1F`, the CPE inhibition is 2.86%.

On to `CCCC#Cc1ccc([C@@H]2[C@@H](C#N)N(C(=O)C3CC3)[C@H]2CO)cc1`, for which the CPE inhibition was -11.5%.

For `COc1cc(CN2CC3(CN(S(=O)(=O)c4cn(C)cn4)C3)c3c(n(C)c4cc(OC)ccc34)[C@H]2CO)cc(OC)c1`, the CPE inhibition was 58.8% (active).

Consider `CN(C)C(=O)CCc1ccc2c3c([nH]c2c1)[C@]1(CCC2CCCC2)[C@@H](C(=O)N2CCOCC2)C[C@H](CC(=O)NCc2ccco2)C(=O)N1CC3`, for which the CPE inhibition was -10.7%.

Regarding `CCOC(=O)C1(Cc2ccccc2C)CCCN(C(=O)CN2C(=O)CSC2=O)C1` (centres undefined), the CPE inhibition is 1.33%.

Take `O=S(=O)(c1ccc(F)cc1)N1CC[C@@H]2[C@@H](CO)Nc3ccc(-c4ccccc4F)cc3[C@@H]21`: the CPE inhibition was 77.9% (active).

Regarding `COc1ccccc1C#Cc1ccc([C@H]2[C@H](CO)N3CCCCN(C(=O)C4CCC4)C[C@@H]23)cc1`, the CPE inhibition is -8.41%.

On to `CO[C@H]1CN(C)C(=O)c2ccc(NC(=O)Nc3ccc(Cl)cc3)cc2OC[C@H](C)N(C(=O)Nc2c(C)noc2C)C[C@@H]1C`, for which the CPE inhibition is 1.51%.

Take `Cc1ccc(-c2ccc(CN3C(C(C)C)C(=O)N(Cc4cn(CCC5OCCO5)nn4)CCS3(=O)=O)cc2)cc1` (centres undefined): the CPE inhibition is 6.07%.

For the compound `O=C(C1CCCC1)N1[C@@H](CO)[C@@H](c2ccccc2)C12CN(Cc1ccc(F)cc1)C2`, the CPE inhibition is -1.84%.

With `C[C@H]1CCCCO[C@H](CN(C)Cc2ccc(C(F)(F)F)cc2)[C@@H](C)CN([C@@H](C)CO)C(=O)c2cc(NC(=O)C3CCCCC3)ccc2O1`, the CPE inhibition was -17.3%.

Turning to `Cc1cccc(-c2ccc([C@H]3[C@H](CO)N4CCCCN(S(=O)(=O)c5cn(C)cn5)C[C@@H]34)cc2)c1`, the CPE inhibition was -11.9%.

As to `COc1ccc(S(=O)(=O)N(C)C[C@H]2OCCCC[C@H](C)Oc3ccc(NC(=O)Nc4ccc5c(c4)OCO5)cc3C(=O)N([C@@H](C)CO)C[C@@H]2C)cc1`, the CPE inhibition is -7.54%.

For the compound `CC(C)NC(=O)N1CCCCN2[C@H](CO)[C@@H](c3ccc(Br)cc3)[C@H]2C1`, the CPE inhibition was -4.94%.

As to `COc1ccc(CCNC2=CC(=O)CC(C)(C)C2)cc1`, the CPE inhibition is 16.6%.

Regarding `COCC(=O)Nc1ccc2c(c1)C(=O)N(C)C[C@@H](OC)[C@H](C)CN(C(=O)c1cccnc1)[C@H](C)CO2`, the CPE inhibition is 7.26%.

Take `CO[C@@H]1CN(C)C(=O)c2ccc(NC(=O)Nc3ccccc3)cc2OC[C@H](C)N(C(=O)CC2CC2)C[C@@H]1C`: the CPE inhibition is -5.7%.

On to `COc1ccc(C(=O)NCCSc2ccccc2C)cc1`, for which the CPE inhibition is -6.82%.

Take `O=C(Cc1ccncc1)N[C@@H]1CC[C@H](CCn2cc(-c3ccccc3F)nn2)O[C@H]1CO`: the CPE inhibition was 2.31%.

With `C[C@H](CO)N1C[C@H](C)[C@@H](CN(C)Cc2ccc(Oc3ccccc3)cc2)Oc2cc(-c3ccncc3)ccc2S1(=O)=O`, the CPE inhibition is -22.7%.

As for `COC(=O)c1c(-c2ccc(OC)cc2)c2c(c3c4cc(OC)ccc4n(S(=O)(=O)c4ccc(F)cc4)c13)C(=O)N(C)C2`, the CPE inhibition is 44.7% (active).

In the case of `O=C(Nc1ccccc1F)N1CCCCN2[C@H](CO)[C@@H](c3ccc(-c4cccnc4)cc3)[C@H]2C1`, the CPE inhibition is 5.39%.

As to `C[C@H]1CN([C@@H](C)CO)C(=O)c2cccc(NC(=O)NC3CCCCC3)c2O[C@H]1CN(C)CC1CCCCC1`, the CPE inhibition was 30.3% (active).

For the compound `CC(C)CC#Cc1ccc([C@H]2[C@H]3CN(C(=O)CN4CCOCC4)CC(=O)N3[C@H]2CO)cc1`, the CPE inhibition is -1.35%.

On to `O=C(CN1CCOCC1)N[C@H]1CC[C@@H](CCNS(=O)(=O)c2ccccc2F)O[C@H]1CO`, for which the CPE inhibition was 1.76%.

With `CCCNC(=O)[C@H]1[C@H](CO)[C@H]2Cn3c(ccc(-c4cccc(F)c4)c3=O)[C@@H]1N2C(=O)CC`, the CPE inhibition was 0.06%.

In the case of `CCc1nc2c(OCCc3cccc(OC)c3)cccn2c1N(C)C(=O)c1ccc(C)cc1`, the CPE inhibition was 35.1% (active).

On to `Cc1noc(C)c1S(=O)(=O)N(C)C[C@@H]1OCCCC[C@H](C)Oc2ccc(NC(=O)NC(C)C)cc2C(=O)N([C@H](C)CO)C[C@@H]1C`, for which the CPE inhibition is 51.8% (active).

With `CC(C)NC(=O)N(C)C[C@H]1OCCCC[C@H](C)Oc2ccc(NC(=O)CCC(F)(F)F)cc2C(=O)N([C@H](C)CO)C[C@H]1C`, the CPE inhibition is 7.36%.

For the compound `O=C(OCc1ccccc1)N1CCC2CC1c1cc(N3CCN(S(=O)(=O)c4cc(Cl)cc(Cl)c4)CC3)ccc12` (centres undefined), the CPE inhibition is -5.76%.

For the compound `Cc1[nH]c2ccccc2c1CC(=O)Nc1ccc(Nc2cccnc2)c(-c2cccc(Cl)c2)c1`, the CPE inhibition was -3.53%.

Consider `C[C@H]1CN([C@@H](C)CO)C(=O)c2cccc(NC(=O)CCCCCC(=O)Nc3ccccc3N)c2O[C@@H]1CN(C)CC1CCCCC1`, for which the CPE inhibition was 1.77%.

In the case of `C[C@H]1CN([C@@H](C)CO)C(=O)c2cc(NS(=O)(=O)c3cccs3)ccc2O[C@@H]1CN(C)C(=O)Nc1cccc2ccccc12`, the CPE inhibition is -2.31%.

Consider `COc1ccccc1NC(=O)N[C@H]1CC[C@@H](CC(=O)NCc2ccc(Cl)c(Cl)c2)O[C@H]1CO`, for which the CPE inhibition is -2.11%.

`CO[C@@H]1CN(C)C(=O)c2cc(NC(=O)c3cnccn3)ccc2OC[C@@H](C)N(CC2CC2)C[C@H]1C`: the CPE inhibition is -5.97%.

With `C[C@@H]1CN([C@H](C)CO)C(=O)c2cccc(NC(=O)NC3CCCCC3)c2O[C@@H]1CN(C)CC1CCCCC1`, the CPE inhibition is -11%.

`COc1cc([C@H](Cc2ccccc2)NC(C)=O)oc(=O)c1`: the CPE inhibition is 23.5% (active).

As to `CO[C@@H]1CN(C)C(=O)c2cc(NC(=O)Nc3cc(F)ccc3F)ccc2OC[C@H](C)N(C)C[C@@H]1C`, the CPE inhibition is -0.0135%.

`C/C=C/c1ccccc1[C@H]1[C@@H](C#N)N(c2nc(CC)cs2)[C@@H]1CO`: the CPE inhibition is -4.18%.

As for `CCC(=O)N1CCC2(CC1)CN(Cc1cccc(OC)c1)[C@@H](CO)c1[nH]c3cc(OC)ccc3c12`, the CPE inhibition is -4.07%.

For the compound `CCC(=O)Nc1ccc2c(c1)C(=O)N(C)C[C@H](OC)[C@H](C)CN(CCC(F)(F)F)[C@H](C)CO2`, the CPE inhibition is -10.4%.

Take `CCOC(=O)[C@H]1[C@H]2COc3ccc(C)cc3[C@@H]2N2C(=O)CN(Cc3ccc(F)cc3)C(=O)[C@@]12C`: the CPE inhibition is -7.57%.

Consider `CC1(C)CN(CCc2ccccc2)C(=O)[C@H]1CC(=O)Nc1ccc(Br)cc1`, for which the CPE inhibition was 0.989%.

In the case of `C[C@@H]1CCCCO[C@H](CN(C)CC2CCCCC2)[C@H](C)CN([C@H](C)CO)C(=O)c2cc(NS(=O)(=O)c3ccc(F)cc3)ccc2O1`, the CPE inhibition was -1.47%.

For the compound `O=C(C[C@H]1C[C@H]2c3cc(NC(=O)Nc4ccc(F)cc4)ccc3O[C@H]2[C@H](CO)O1)NCC1CC1`, the CPE inhibition was -5.03%.

`C[C@H]1CN([C@@H](C)CO)C(=O)Cc2cc(NC(=O)Nc3cccc4ccccc34)ccc2O[C@H]1CN(C)CC1CC1`: the CPE inhibition was 2.69%.

For the compound `N#C[C@@H]1[C@H](c2ccccc2-c2ccc(F)cc2)[C@@H](CO)N1c1ncc(-c2ccccc2)s1`, the CPE inhibition was 0.494%.

Turning to `C[C@@H]1CCCCO[C@@H](CN(C)S(=O)(=O)c2cccs2)[C@@H](C)CN([C@@H](C)CO)C(=O)c2cc(NS(=O)(=O)c3ccc(F)cc3)ccc2O1`, the CPE inhibition was -8.5%.

As for `COCC#Cc1cnc2c(c1)C(=O)N([C@H](C)CO)C[C@H](C)[C@H](CN(C)C(=O)C1CCOCC1)O2`, the CPE inhibition was 8%.

As to `CN(C)C(=O)c1ccc(-c2ccc(C3[C@H]4CNC[C@@H]3N4C(=O)Nc3cc(F)ccc3F)cc2)cc1` (some centres undefined), the CPE inhibition is 1.83%.

Regarding `O=C(NCC1CC1)[C@@H]1[C@@H](CO)[C@@H]2Cn3c(ccc(-c4ccncc4)c3=O)[C@@H]2N1Cc1cocn1`, the CPE inhibition was 6.32%.

Consider `O=C(C[C@H]1CC[C@H](NC(=O)Nc2ccc(C(F)(F)F)cc2)[C@H](CO)O1)NCCN1CCCC1`, for which the CPE inhibition was 1.56%.

In the case of `CCCNC(=O)N1CC2(C1)[C@H](c1ccccc1)[C@@H](CO)N2Cc1cccc(Cl)c1`, the CPE inhibition is -0.258%.

As to `COCCNC(=O)[C@H]1[C@H](CO)[C@H]2Cn3c(ccc(-c4ccccc4F)c3=O)[C@H]2N1C(=O)C1CCC1`, the CPE inhibition is -1.96%.

In the case of `CC(C)(C)[S@@](=O)N1Cc2cc(C(=O)N3CCCCC3)nc(-c3cccc(-c4cccc(C#N)c4)c3)c2[C@H]1CCO`, the CPE inhibition is -1%.

On to `CN(C)CC#Cc1ccc([C@H]2[C@@H](CO)N(C(=O)C3CCC3)[C@H]2C#N)cc1`, for which the CPE inhibition was 87.1% (active).

For `CO[C@@H]1CN(C)C(=O)c2cc(NC(=O)c3ccccc3)ccc2OC[C@H](C)N(C(=O)CN(C)C)C[C@H]1C`, the CPE inhibition is -4.5%.

On to `C[C@@H]1CCCCO[C@@H](CN(C)C(=O)NC2CCCCC2)[C@H](C)CN([C@@H](C)CO)C(=O)c2cc(NC(=O)Nc3ccc(F)cc3)ccc2O1`, for which the CPE inhibition was 24.1% (active).
